From ChEMBL document CHEMBL2218924, “A broad activity screen in support of a chemogenomic map for kinase signalling research and drug discovery” (Biochem J, 2013) come the findings set out here.

In test [1] the target is Insulin receptor-related protein (Homo sapiens) (UniProt P14616). The conditions noted are these: at 1 µM.
The target is the same in test [2]. The conditions noted are these: at 10 µM.
Test [3] addresses T1, Tyrosine-protein kinase JAK3 (Homo sapiens) (UniProt P52333).
T1 sequence (whole entry): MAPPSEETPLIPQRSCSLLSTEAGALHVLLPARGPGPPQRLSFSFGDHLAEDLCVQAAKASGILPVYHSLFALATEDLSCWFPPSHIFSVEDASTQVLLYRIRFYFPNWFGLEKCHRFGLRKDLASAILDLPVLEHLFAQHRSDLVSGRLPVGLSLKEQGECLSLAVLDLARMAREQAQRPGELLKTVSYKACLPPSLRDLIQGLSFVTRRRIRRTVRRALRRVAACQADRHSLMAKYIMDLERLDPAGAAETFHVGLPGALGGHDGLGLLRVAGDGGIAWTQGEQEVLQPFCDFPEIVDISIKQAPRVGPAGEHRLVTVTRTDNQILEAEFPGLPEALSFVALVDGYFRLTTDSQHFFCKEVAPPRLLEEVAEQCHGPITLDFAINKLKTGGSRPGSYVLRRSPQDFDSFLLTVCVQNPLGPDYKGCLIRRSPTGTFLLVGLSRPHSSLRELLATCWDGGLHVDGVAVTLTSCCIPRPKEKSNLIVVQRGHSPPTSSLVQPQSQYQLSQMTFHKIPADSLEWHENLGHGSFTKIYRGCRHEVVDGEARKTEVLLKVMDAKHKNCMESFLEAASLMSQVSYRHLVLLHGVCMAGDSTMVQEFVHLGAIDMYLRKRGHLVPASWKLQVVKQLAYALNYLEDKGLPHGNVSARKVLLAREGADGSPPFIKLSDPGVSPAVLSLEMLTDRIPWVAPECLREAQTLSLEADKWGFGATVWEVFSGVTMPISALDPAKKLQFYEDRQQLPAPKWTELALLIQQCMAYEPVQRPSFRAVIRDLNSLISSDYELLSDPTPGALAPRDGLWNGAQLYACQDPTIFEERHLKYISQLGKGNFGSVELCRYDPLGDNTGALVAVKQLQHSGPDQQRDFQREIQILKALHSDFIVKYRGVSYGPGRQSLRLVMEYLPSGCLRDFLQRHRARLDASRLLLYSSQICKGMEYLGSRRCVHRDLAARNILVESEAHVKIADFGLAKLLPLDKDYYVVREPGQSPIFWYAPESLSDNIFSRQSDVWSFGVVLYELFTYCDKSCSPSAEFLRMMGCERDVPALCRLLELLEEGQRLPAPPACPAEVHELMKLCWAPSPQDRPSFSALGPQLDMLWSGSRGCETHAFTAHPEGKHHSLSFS
Conditions: at 1 µM.

Test [4] has as its target T1, Tyrosine-protein kinase JAK3 (Homo sapiens). Conditions: at 10 µM.
Test [5] addresses Mitogen-activated protein kinase 10 (Homo sapiens) (UniProt P53779). Conditions: at 1 µM.
Test [6] addresses Insulin receptor (Homo sapiens) (UniProt P06213). Conditions: at 10 µM.
Test [7] has the same target. The conditions noted are these: at 1 µM.
For test [8] the target is unchanged. Conditions: at 10 µM. This is another data set of the same source.
Test [9] deals with Interleukin-1 receptor-associated kinase 1 (Homo sapiens) (UniProt P51617). Conditions: at 1 µM.
Test [10] has the same target. Conditions: at 10 µM.
The target of test [11] is T2, Interleukin-1 receptor-associated kinase 4 (Homo sapiens) (UniProt Q9NWZ3).
T2 sequence (whole entry): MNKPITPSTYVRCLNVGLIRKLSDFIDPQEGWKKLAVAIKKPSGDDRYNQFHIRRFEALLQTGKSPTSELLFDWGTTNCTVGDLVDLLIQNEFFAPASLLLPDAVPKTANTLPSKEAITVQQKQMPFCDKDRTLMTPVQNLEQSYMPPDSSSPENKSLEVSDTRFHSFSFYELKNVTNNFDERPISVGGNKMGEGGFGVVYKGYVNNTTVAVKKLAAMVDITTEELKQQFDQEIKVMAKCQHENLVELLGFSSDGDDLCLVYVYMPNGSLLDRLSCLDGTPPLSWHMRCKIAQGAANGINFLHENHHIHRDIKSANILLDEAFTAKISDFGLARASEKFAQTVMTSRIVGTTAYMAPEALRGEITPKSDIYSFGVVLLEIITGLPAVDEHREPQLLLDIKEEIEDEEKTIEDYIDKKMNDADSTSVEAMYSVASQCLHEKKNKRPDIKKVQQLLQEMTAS
Conditions: at 1 µM.

Test [12] has as its target T2, Interleukin-1 receptor-associated kinase 4 (Homo sapiens). The conditions noted are these: at 10 µM.
Test [13] deals with T3, Tyrosine-protein kinase ITK/TSK (Homo sapiens) (UniProt Q08881).
T3 sequence (whole entry): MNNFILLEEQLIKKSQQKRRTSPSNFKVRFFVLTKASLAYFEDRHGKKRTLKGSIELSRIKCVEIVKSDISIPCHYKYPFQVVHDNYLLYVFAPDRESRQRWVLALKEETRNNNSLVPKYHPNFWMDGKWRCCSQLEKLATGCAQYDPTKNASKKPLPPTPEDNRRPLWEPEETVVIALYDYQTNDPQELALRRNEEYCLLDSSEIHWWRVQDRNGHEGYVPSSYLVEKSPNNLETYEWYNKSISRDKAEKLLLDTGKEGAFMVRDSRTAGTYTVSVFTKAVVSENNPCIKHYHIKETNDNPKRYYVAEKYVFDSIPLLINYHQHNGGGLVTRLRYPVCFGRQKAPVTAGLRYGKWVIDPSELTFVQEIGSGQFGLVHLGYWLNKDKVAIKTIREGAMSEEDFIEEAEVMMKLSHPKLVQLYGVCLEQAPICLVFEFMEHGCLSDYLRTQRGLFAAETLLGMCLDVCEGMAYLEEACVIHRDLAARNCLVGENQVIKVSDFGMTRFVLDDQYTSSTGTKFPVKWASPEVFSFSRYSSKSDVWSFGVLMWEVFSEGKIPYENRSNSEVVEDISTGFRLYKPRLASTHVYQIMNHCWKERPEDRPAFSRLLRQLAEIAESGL
Conditions: at 1 µM.

Test [14] concerns the target T3, Tyrosine-protein kinase ITK/TSK (Homo sapiens). The conditions noted are these: at 10 µM.
For test [15], the target named is Tyrosine-protein kinase JAK2 (Homo sapiens) (UniProt O60674). Conditions: at 1 µM.
Chain of Tyrosine-protein kinase JAK2 (Homo sapiens) (O60674 whole entry): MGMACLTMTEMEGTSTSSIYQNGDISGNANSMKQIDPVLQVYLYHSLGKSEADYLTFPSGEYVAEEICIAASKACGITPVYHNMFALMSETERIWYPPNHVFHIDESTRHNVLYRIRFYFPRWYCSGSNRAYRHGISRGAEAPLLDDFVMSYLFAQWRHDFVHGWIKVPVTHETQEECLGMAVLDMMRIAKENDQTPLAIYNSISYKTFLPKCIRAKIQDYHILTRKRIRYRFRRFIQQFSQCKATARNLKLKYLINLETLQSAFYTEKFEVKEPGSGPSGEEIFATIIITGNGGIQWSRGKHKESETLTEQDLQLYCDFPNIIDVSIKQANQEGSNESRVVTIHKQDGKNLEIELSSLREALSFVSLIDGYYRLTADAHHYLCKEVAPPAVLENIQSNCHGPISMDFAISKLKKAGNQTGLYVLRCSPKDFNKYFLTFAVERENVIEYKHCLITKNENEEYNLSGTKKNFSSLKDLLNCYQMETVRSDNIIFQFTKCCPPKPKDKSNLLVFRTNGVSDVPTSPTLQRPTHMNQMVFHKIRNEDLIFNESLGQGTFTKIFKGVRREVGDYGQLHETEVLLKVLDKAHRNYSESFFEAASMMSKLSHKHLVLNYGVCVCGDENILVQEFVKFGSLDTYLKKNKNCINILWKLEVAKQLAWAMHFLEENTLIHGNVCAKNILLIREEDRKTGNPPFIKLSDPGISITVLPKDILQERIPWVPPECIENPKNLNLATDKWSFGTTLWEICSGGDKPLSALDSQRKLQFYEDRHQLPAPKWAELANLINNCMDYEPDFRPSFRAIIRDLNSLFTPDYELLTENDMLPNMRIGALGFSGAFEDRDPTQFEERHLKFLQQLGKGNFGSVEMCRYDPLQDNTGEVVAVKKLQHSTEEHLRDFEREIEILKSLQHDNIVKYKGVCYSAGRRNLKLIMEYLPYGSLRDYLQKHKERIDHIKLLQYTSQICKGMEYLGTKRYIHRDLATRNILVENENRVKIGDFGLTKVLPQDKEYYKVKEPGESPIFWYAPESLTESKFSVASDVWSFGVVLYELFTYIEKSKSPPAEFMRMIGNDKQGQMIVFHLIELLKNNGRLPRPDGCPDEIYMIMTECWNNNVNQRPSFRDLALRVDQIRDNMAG
Test [16] shares this target. The conditions noted are these: at 10 µM.
In test [17] the target is Mitogen-activated protein kinase 8 (Homo sapiens) (UniProt P45983). The conditions noted are these: at 1 µM.
The target is the same in test [18]. Conditions: at 10 µM.
In test [19] the target is Mitogen-activated protein kinase 9 (Homo sapiens) (UniProt P45984). Conditions: at 1 µM.
Chain of Mitogen-activated protein kinase 9 (Homo sapiens) (P45984 whole entry, looked up): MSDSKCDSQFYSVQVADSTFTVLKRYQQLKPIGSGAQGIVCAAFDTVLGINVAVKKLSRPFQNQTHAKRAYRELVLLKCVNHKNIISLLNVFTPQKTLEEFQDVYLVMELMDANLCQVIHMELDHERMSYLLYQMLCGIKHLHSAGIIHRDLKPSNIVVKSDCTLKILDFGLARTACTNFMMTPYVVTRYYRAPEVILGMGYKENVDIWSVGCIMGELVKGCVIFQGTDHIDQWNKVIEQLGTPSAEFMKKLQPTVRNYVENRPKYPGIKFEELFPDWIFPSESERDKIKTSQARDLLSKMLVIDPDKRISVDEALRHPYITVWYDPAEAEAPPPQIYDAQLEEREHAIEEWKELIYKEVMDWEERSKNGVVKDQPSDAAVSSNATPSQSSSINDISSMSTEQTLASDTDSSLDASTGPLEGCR
For test [20] the target is unchanged. The conditions noted are these: at 10 µM.

Chain of Insulin receptor-related protein (Homo sapiens) (P14616 27-742 limits assumed): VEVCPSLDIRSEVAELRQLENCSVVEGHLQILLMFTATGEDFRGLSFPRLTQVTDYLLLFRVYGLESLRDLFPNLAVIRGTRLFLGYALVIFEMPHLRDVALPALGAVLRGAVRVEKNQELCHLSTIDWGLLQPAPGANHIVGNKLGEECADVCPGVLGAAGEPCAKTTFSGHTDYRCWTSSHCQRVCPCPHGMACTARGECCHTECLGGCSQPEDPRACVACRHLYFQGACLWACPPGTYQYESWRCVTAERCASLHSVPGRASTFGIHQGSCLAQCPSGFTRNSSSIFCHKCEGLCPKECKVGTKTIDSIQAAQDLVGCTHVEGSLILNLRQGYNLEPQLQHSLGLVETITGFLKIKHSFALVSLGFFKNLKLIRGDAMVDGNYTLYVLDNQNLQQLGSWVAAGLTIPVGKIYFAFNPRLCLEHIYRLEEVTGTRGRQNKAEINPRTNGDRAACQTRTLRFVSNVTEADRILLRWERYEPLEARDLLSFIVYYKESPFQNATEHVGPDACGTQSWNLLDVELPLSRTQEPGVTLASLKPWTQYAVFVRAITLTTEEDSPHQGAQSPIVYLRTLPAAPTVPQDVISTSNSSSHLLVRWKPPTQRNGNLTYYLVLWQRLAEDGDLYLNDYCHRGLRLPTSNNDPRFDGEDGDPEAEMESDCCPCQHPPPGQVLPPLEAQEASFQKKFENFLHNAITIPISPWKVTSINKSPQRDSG
Chain of Insulin receptor-related protein (Homo sapiens) (P14616 747-1297 limits assumed): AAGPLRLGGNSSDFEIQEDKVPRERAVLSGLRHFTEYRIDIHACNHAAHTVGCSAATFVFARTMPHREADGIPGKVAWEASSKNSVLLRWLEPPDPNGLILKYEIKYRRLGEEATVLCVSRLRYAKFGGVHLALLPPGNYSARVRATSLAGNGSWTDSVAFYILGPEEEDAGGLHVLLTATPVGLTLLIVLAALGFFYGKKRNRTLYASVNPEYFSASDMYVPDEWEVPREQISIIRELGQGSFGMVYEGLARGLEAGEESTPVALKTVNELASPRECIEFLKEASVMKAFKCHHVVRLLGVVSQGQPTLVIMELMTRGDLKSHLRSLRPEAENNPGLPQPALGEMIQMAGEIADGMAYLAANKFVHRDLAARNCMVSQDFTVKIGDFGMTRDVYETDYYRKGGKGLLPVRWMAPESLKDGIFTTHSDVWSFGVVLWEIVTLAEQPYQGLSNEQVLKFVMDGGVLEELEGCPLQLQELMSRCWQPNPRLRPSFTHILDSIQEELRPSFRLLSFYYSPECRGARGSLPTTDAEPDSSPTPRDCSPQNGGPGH
Chain of Mitogen-activated protein kinase 10 (Homo sapiens) (P53779 whole entry): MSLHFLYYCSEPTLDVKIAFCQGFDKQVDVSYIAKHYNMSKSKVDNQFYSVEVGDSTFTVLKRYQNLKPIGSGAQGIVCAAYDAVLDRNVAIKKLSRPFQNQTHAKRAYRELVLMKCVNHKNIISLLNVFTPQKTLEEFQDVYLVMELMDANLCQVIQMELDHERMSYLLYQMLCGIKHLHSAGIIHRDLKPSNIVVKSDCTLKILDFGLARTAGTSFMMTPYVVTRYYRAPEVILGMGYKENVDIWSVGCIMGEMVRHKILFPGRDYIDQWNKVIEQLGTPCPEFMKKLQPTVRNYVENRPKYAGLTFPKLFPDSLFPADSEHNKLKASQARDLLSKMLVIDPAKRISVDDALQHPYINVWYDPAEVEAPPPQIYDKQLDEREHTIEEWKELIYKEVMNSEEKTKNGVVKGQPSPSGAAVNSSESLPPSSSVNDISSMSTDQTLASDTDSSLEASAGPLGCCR
Chain of Insulin receptor (Homo sapiens) (P06213 28-758 limits assumed): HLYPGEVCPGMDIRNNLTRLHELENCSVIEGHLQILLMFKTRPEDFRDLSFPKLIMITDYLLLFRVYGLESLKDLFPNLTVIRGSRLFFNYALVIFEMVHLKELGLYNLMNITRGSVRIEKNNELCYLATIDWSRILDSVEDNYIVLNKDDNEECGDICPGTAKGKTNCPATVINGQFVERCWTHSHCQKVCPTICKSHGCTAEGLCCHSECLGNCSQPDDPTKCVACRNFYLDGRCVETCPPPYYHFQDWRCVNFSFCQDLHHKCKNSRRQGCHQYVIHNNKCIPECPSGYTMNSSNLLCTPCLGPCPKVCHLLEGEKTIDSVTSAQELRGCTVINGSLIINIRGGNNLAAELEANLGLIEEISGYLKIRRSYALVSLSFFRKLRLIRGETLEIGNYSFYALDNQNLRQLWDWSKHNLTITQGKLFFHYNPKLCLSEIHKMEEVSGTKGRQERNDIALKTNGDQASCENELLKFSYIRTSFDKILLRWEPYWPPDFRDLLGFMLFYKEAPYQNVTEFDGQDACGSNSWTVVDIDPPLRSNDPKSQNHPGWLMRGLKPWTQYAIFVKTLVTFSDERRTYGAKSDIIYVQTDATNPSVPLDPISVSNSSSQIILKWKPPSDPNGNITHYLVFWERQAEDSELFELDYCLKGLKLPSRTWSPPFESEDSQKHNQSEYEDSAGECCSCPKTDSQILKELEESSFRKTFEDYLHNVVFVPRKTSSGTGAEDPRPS
Chain of Insulin receptor (Homo sapiens) (P06213 763-1382 limits assumed): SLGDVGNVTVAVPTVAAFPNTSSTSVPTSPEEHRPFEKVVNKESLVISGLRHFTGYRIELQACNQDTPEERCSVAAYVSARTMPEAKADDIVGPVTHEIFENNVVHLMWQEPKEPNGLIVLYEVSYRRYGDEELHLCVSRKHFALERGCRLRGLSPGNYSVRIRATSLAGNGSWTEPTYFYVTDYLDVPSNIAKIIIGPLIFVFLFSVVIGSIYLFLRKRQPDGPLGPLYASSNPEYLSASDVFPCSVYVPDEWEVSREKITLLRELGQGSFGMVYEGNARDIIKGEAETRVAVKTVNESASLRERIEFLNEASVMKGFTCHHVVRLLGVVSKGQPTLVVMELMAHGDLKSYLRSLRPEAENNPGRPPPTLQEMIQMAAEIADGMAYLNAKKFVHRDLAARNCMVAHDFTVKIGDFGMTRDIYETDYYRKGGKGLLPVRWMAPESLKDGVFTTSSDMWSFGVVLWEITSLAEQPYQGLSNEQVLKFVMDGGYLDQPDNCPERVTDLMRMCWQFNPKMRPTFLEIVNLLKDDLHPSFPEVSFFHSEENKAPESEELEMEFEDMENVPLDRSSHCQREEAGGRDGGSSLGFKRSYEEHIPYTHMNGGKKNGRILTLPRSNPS

Consider `COc1cc2ncc(-c3ccccc3)nc2cc1OC`, for which the residual activity in test [1] is 137%; in [2], 80%; in test [3], 92%; in [4], 58%; in test [5] it was 99%.

With `COc1ccc(S(=O)(=O)N(CCO)c2ccccc2CN(C)C/C=C/c2ccc(Cl)cc2)cc1`, the residual activity in [6] is 114%; in [7], 100%; in [8] it was 90%; in test [9], 99%; in test [10], 106%; in test [11], 81%. Moreover, the residual activity in test [12] was determined as 75%; in test [1] it was 117%; in test [2] it was 90%; in [13], 99%; in test [14] it was 94%; in test [15] it was 102%. The residual activity was 131% in test [16]; 116% in [3]; 104% in test [4]; 95% in test [17]; 85% in test [18]; 92% in test [19]. Further, the residual activity worked out at 97% in test [20] and 82% in test [5].

Regarding `Oc1ccc(-c2nc(-c3ccc(F)cc3)c(-c3ccncc3)[nH]2)cc1`, the residual activity in test [6] stood at 126%; in test [7] it was 97%; in [8] it was 90%; in test [9], 104%; in test [10], 79%; in test [12], 88%. In addition, the residual activity was found to be 98% in [2]; 108% in [13]; 98% in test [14]; 101% in test [15]; 112% in test [16]; 108% in test [3]. In addition, the residual activity in test [4] turned out to be 93%; in [17] it was 99%; in [18] it was 79%; in test [19] it was 69%; in test [20], 12%; in test [5], 10%.

For the compound `O=C1Nc2ccc(Br)cc2/C1=C\c1cc2c([nH]1)CCCC2`, the residual activity turned out to be 79% in test [6]; 82% in test [11]; 77% in test [12]; 114% in [1]; 63% in test [2]; 105% in [15]. For the same compound, the residual activity amounted to 99% in test [16]; 108% in test [3]; 101% in test [4]; 114% in [17]; 114% in [18]; 101% in [19].

In the case of `N#CC(C#N)=C(N)/C(C#N)=C/c1ccc(O)cc1`, the residual activity in test [6] turned out to be 83%; in [7], 98%; in [8], 93%; in test [10], 84%; in test [1] it was 142%; in [2], 76%. In addition, the residual activity in test [18] is 83%; in test [5], 96%.

For the compound `CN(C)CCCn1cc(C2=C(c3c[nH]c4ccccc34)C(=O)NC2=O)c2ccccc21`, the residual activity in test [6] stood at 100%; in [7] it was 100%; in [8] it was 72%; in test [9], 111%; in test [10], 89%; in [11], 121%. The residual activity in test [12] was 53%; in test [1], 137%; in test [2], 75%; in [15] it was 121%; in test [16] it was 90%; in test [17] it was 111%. Also, the residual activity in [5] was 117%.

For the compound `Cc1cccc(-c2[nH]c(C(C)(C)C)nc2-c2ccc3c(c2)OCO3)n1`, the residual activity came out at 89% in [6]; 87% in test [9]; 75% in [10]; 104% in test [1]; 88% in [2]; 96% in [13]. Moreover, the residual activity is 103% in test [14], 97% in [18], 94% in test [20] and 90% in test [5].

For `Nc1ccc2ncnc(NCCc3ccc(Oc4ccccc4)cc3)c2c1`, the residual activity in test [6] stood at 35%; in test [7], 101%; in test [8] it was 92%; in test [9], 100%; in test [10], 101%; in [11] it was 88%. In addition, the residual activity stood at 58% in [12]; 101% in [1]; 108% in test [2]; 80% in [13]; 94% in test [14]; 107% in [15]. The residual activity in test [16] is 149%; in [3] it was 97%; in [4], 124%; in [17] it was 88%; in test [18], 101%; in test [19], 93%. In addition, the values for the residual activity in test [20] and in test [5] were 105% and 97%, respectively.
